Source: PubChem BioAssay (NCATS)
Inconclusive results are not listed. Activity calls are given as the source filed them. Calls follow the shape of the dose curve; as a rule, active = well fitted curve in the direction sought with a large enough effect; inconclusive = small, poorly fitted or top-dose-only effect, or another doubt; inactive = no such curve, though single readings can be large or run the other way.

Experiment: qHTS Assay for Identifying Gametocytocidal Compounds (AID 743244);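 as to max response: actives lower the fluorescent signal which means gametocytes are killed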
Conditions: P. falciparum 3D7 stage III-V gametocytes, alamarBlue, 72 h; max response: active compounds read low
Outline: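 Fluorescence at Ex 525/Em 598 nm, recorded 24 h after alamarBlue addition, reports residual metabolic activity of 3D7 gametocytes (stages III–V) following 72 h compound exposure at 37 °C, 5% CO2.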
% is scaled to controls: 0 for no effect and ±100 for the full control effect; potency is read from the fitted curve at half-maximal effect.

Structure (SMILES)	Potency	max response
CCOC(=O)c1c(N)sc2c1CCN(Cc1ccccc1)C2	11200 nM (active)	–
CCOC(=O)C(C#N)=C(c1ccccc1)c1ccccc1	–	-6.54% (inactive)
CC(=O)N[C@@H](CCC(=O)O)C(=O)O	–	-0.648% (inactive)
O[C@@H](c1cc(C(F)(F)F)nc2c(C(F)(F)F)cccc12)[C@H]1CCCCN1	1050 nM (active)	–
Cn1c(=O)c2[nH]c(Br)nc2n(C)c1=O	–	-3.24% (inactive)
CC(=O)NC(=O)c1ccccc1O	–	-9.03% (inactive)
CCCCCCCCCCCCSCCOCCO	–	3.73% (inactive)
O=C(c1ccc(F)cc1)C1CCN(CCn2c(=S)[nH]c3ccccc3c2=O)CC1	–	-2.47% (inactive)
C/C=C/C=N/NC(=O)c1ccncc1	–	-5.06% (inactive)
O=C(Nc1cccc(C2=NCCN2)c1)Nc1cccc(C2=NCCN2)c1	–	-7.84% (inactive)
c1ccc(-c2nc[nH]c2-c2ccccc2)cc1	–	-4.96% (inactive)
O=C1c2cccc3c2[C@H](CCC3)CN1[C@@H]1CN2CCC1CC2	–	-7.45% (inactive)
Cc1ccccc1OCC(O)CO (centres undefined)	–	-6.04% (inactive)
CCOc1cc(OCC)c(C(=O)CCC(=O)O)cc1OCC	–	11% (inactive)
CCCCC(CC)COC(=O)/C=C/c1ccc(OC)cc1 (centres undefined)	–	11.8% (inactive)
OCc1ccccn1	–	-7.21% (inactive)
CC1=C(C(=O)O)N2C(=O)[C@@H](NC(=O)[C@H](N)c3ccccc3)[C@H]2SC1	–	2.91% (inactive)
CCN1/C(=C/C=C/c2sc3ccccc3[n+]2CC)Sc2ccccc21	1580 nM (active)	–
Nc1ccc(C(=O)NCC(=O)O)cc1	–	6.7% (inactive)
O=S(c1cc(Cl)cc(Cl)c1O)c1cc(Cl)cc(Cl)c1O	–	11.4% (inactive)

Structure (SMILES)	Potency	max response
CC(=O)Nc1ccc(CC(=O)O)cc1	–	7.88% (inactive)
C=C1c2cccc(O)c2C(O)=C2C(=O)[C@]3(O)C(O)=C(C(N)=O)C(=O)[C@@H](N(C)C)[C@@H]3[C@@H](O)[C@H]12	–	-4.37% (inactive)
CN(C)CCN1C(=O)c2ccccc2N(C)c2ccccc21	–	-0.0527% (inactive)
NS(=O)(=O)c1cc(C(=O)O)cc(N2CCCC2)c1Oc1ccccc1	–	-3.9% (inactive)
CCCCNC(=O)NS(=O)(=O)c1ccc(N)cc1	–	19.8% (inactive)
COc1cc(C(=O)NCc2ccc(OCCN(C)C)cc2)cc(OC)c1OC	–	1.8% (inactive)
CC(C)[C@@H]1CC[C@@H](C)CC1=O	–	-7.98% (inactive)
O=C(O)C(Cc1cc(I)c(O)c(I)c1)c1ccccc1 (centres undefined)	–	-2.86% (inactive)
Cc1cc(NS(=O)(=O)c2ccc(N)cc2)nc(C)n1	–	18.7% (inactive)
OC[C@H]1O[C@@H](Oc2ccc(O)cc2)[C@H](O)[C@@H](O)[C@@H]1O	–	0.374% (inactive)
Nc1ccc(S(=O)(=O)Nc2cnc3ccccc3n2)cc1	–	-6.45% (inactive)
CC(C)=CCOc1ccc(/C=C/C(=O)c2ccc(OCC=C(C)C)cc2OCC(=O)O)cc1	–	2.6% (inactive)
O=C(O)P(=O)(O)O	–	10.4% (inactive)
N=C(N)N1CCc2ccccc2C1	–	4.79% (inactive)
O=C(NC1CCN(CCc2c[nH]c3ccccc23)CC1)c1ccccc1	–	-6.9% (inactive)
CCN[C@@H]1C[C@H](N)[C@@H](OC2OC(CN)=CCC2N)[C@H](O)[C@H]1O[C@H]1OC[C@](C)(O)[C@H](NC)[C@H]1O (some centres undefined)	–	13.5% (inactive)
C=CCN1CCc2nc(N)sc2CC1	–	14.4% (inactive)
CCN(CC)CCOC(=O)C(Cc1cccc2ccccc12)CC1CCCO1 (centres undefined)	–	7.43% (inactive)
CCCCCCCCNC(C)C(O)c1ccc(SC(C)C)cc1 (centres undefined)	2510 nM (active)	–
